We go through 39 molecules from PubChem BioAssay (NCI).

This is part of a sample that, as a whole, favours compounds with a hit. Of some 83,000 tested, about 20% had one in any assay.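 Negative percent growth values reflect cell death: -40 means 40% of the cells present at the start died, and -100 means all died.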 Active and inactive are the calls of the source. The calls were made as follows: active = growth percent below 10; inactive = the rest.

The subject of one assay is SF-539 CNS. In words: NCI-60 one-dose screen, 48 h (100 = growth as untreated, 0 = no growth, -100 = all killed). As to conditions: 10 µM.
For `O=S(=O)(NCCCNc1nccc(-c2c(-c3ccc(F)cc3)nc3sccn23)n1)c1ccc2ccccc2c1`, the growth is 85.3% (inactive).
`O=C(Nc1cccc(-n2cc(-c3ccncc3)c(-c3ccc(O)c(Cl)c3)n2)c1)c1ccc(Cl)c(Cl)c1`: the growth was 35.8% (inactive).
On the same count and under the same terms, for `Cc1ccc(C)c(C(O)(c2cc(C)ccc2C)C2(O)CCCCC2)c1` the value was 94.6% (inactive).
Turning to `O=C(/C=C/c1cc2ccccc2[nH]c1=O)c1ccc2c(c1)OCO2`, the growth was 88.2% (inactive).
As for `O=C(Nc1cccc(-n2cc(-c3ccncc3)c(-c3ccc(O)c(Cl)c3)n2)c1)Nc1ccc(Cl)c(Cl)c1`, the growth was -19.8% (active).
With `O=C(Nc1ccc(OS(=O)(=O)c2ccccc2)cc1)C12CC3CC(CC(C3)C1)C2`, the growth is 19.7% (inactive).
As for `COc1ccc(-c2nn(-c3cccc(NC(=O)Nc4ccc(Cl)c(C(F)(F)F)c4)c3)cc2-c2ccncc2)cc1Cl`, the growth is -7.12% (active).
Turning to `COc1ccc(-c2nn(-c3cccc(NC(=O)c4ccc(Cl)c(Cl)c4)c3)cc2-c2ccncc2)cc1Cl`, the growth was 72.2% (inactive).
The same measure, in the same setting: the result for `CCOC(=O)CCC(NC(=O)c1ccc(N)cc1)C(=O)OCC` (stereo not drawn) reads 97.6% (inactive); that for `O=C(Nc1ccccc1)Nc1cccc(-n2cc(-c3ccncc3)c(-c3ccc(O)c(Cl)c3)n2)c1`, 0.346% (active).
Still for that read-out and setting: the result for `O=S(=O)(NCCNc1nccc(-c2c(-c3ccc(F)cc3)nc3sccn23)n1)c1ccc2ccccc2c1` reads 104% (inactive).
Consider `O=C(Nc1cccc(-n2cc(-c3ccncc3)c(-c3ccc(O)c(Cl)c3)n2)c1)c1cc(C(F)(F)F)cc(C(F)(F)F)c1`, for which the growth is 56.1% (inactive).
Turning to `O=C(N/N=C/c1cc2ccccc2c2ccccc12)c1cc(O)c(O)c(O)c1`, the growth is 50% (inactive).
Take `COc1ccc(-c2nn(-c3cccc(NC(=O)c4cc(C(F)(F)F)cc(C(F)(F)F)c4)c3)cc2-c2ccncc2)cc1Cl`: the growth was 67.4% (inactive).
In the case of `O=S(=O)(NCCCNc1nccc(-c2c(-c3ccc(F)cc3)nc3sccn23)n1)c1ccc(F)cc1`, the growth is 78.1% (inactive).
In the case of `COc1ccc(-c2nn(-c3cccc(NC(=O)c4ccc(N5CCOCC5)c(C(F)(F)F)c4)c3)cc2-c2ccncc2)cc1Cl`, the growth is 41% (inactive).
In the case of `CCCCCCN1CCN(Cc2ccc(N(CC)CC)cc2)C(=O)C1=O`, the growth was -1.86% (active).
In the case of `COc1ccc(Oc2nc(NC3CCCC3)nc(Sc3ccc(OC)cc3)n2)cc1`, the growth is 83.4% (inactive).
For `COc1ccc(-c2nn(-c3cccc(NC(=O)Nc4cccc(C(F)(F)F)c4)c3)cc2-c2ccncc2)cc1Cl`, the growth was 16.2% (inactive).
As for `COc1ccc(-c2nn(-c3cccc(NC(=O)Nc4ccccc4)c3)cc2-c2ccncc2)cc1Cl`, the growth was -59.1% (active).
For the molecule `CCOC(=O)c1ccoc1`, the growth is 95.6% (inactive).
Take `COc1ccc(/C=C/C(C)=N/OCC(=O)O)cc1`: the growth was 101% (inactive).
For the molecule `CN(C)Cc1cn(-c2ncc(-c3ccc(C(F)(F)F)cc3)c(NC3CCCCCC3)n2)nn1`, the growth was 99.3% (inactive).
As for `COc1cccc(C(=O)Nc2ccc(CN3CCc4nc5cc(OC)c(OC)cc5cc43)cc2)c1`, the growth is 66.5% (inactive).
On to `O=[N+]([O-])c1cccc(-c2ncc(-c3ccc(Cl)cc3Cl)[nH]2)c1`, for which the growth was 101% (inactive).
On to `CCN(CC)CCSCCN(CC)CC`, for which the growth is 97% (inactive).
As to `COc1ccc([N+](=O)[O-])c(C(=O)O)c1`, the growth was 98.7% (inactive).
For the molecule `CNc1ncc(-c2ccc(C(F)(F)F)cc2)c(NC2CCCCCC2)n1`, the growth is 93.5% (inactive).
`CN(C)c1ccc(/C=C/C=N/NC(=O)c2cc(O)c(O)c(O)c2)cc1`: the growth was 89.8% (inactive).
The same measure, in the same setting: for `O=C(Nc1cccc(-n2cc(-c3ccncc3)c(-c3ccc(O)c(Cl)c3)n2)c1)c1ccc(N2CCOCC2)c(C(F)(F)F)c1` the value was -28% (active).
For the molecule `Cc1ccc(CC#N)cc1C`, the growth is 87.5% (inactive).
Still for that read-out and setting: for `O=c1oc2cc(OS(=O)(=O)c3ccccc3)ccc2c2c1CCCCC2` the value was 48.3% (inactive); for `CCOC(=O)C(NC(=O)C(Cl)Cl)C(O)c1ccccc1` (stereo not drawn), 99.5% (inactive).
Still for that read-out and setting: the result for `C/C(N)=C(\C#N)C(=O)c1ccccc1` reads 103% (inactive).
Same read-out and setting: the result for `Nc1ncnc2[nH]c(=O)[nH]c12` reads 87% (inactive).
For the molecule `COc1ccc(-c2nn(-c3cccc(NC(=O)c4cccc(C(F)(F)F)c4)c3)cc2-c2ccncc2)cc1Cl`, the growth is -39.6% (active).
With `O=C1CC[C@@H]2CCCC[C@@H]2C1`, the growth is 102% (inactive).
The same measure, in the same setting: for `Cc1ccc(S(=O)(=O)OCCN(CCOS(=O)(=O)c2ccc(C)cc2)c2c[nH]c(=O)[nH]c2=O)cc1` the value was 96.4% (inactive); for `FC(F)(F)c1ccc(-c2cnc(-n3cc(COCCN4CCCCC4)nn3)nc2NC2CCCCCC2)cc1`, -66.8% (active).

For a further assay, the system named is UACC-257 melanoma. The assay is described as above. As to conditions: 10 µM.
As to `O=S(=O)(NCCCNc1nccc(-c2c(-c3ccc(F)cc3)nc3sccn23)n1)c1ccc2ccccc2c1`, the growth was 56.8% (inactive).
On to `O=C(Nc1cccc(-n2cc(-c3ccncc3)c(-c3ccc(O)c(Cl)c3)n2)c1)c1ccc(Cl)c(Cl)c1`, for which the growth is 10.8% (inactive).
On to `Cc1ccc(C)c(C(O)(c2cc(C)ccc2C)C2(O)CCCCC2)c1`, for which the growth is 102% (inactive).
Regarding `O=C(/C=C/c1cc2ccccc2[nH]c1=O)c1ccc2c(c1)OCO2`, the growth was 94.2% (inactive).
The same measure, in the same setting: for `O=C(Nc1cccc(-n2cc(-c3ccncc3)c(-c3ccc(O)c(Cl)c3)n2)c1)Nc1ccc(Cl)c(Cl)c1` the value was -42.7% (active).
Take `O=C(Nc1ccc(OS(=O)(=O)c2ccccc2)cc1)C12CC3CC(CC(C3)C1)C2`: the growth is 37.8% (inactive).
As to `COc1ccc(-c2nn(-c3cccc(NC(=O)Nc4ccc(Cl)c(C(F)(F)F)c4)c3)cc2-c2ccncc2)cc1Cl`, the growth is -7.89% (active).
`COc1ccc(-c2nn(-c3cccc(NC(=O)c4ccc(Cl)c(Cl)c4)c3)cc2-c2ccncc2)cc1Cl`: the growth is 86.9% (inactive).
Take `CCOC(=O)CCC(NC(=O)c1ccc(N)cc1)C(=O)OCC` (stereo not drawn): the growth is 101% (inactive).
Still for that read-out and setting: for `O=C(Nc1ccccc1)Nc1cccc(-n2cc(-c3ccncc3)c(-c3ccc(O)c(Cl)c3)n2)c1` the value was 10.3% (inactive); for `O=S(=O)(NCCNc1nccc(-c2c(-c3ccc(F)cc3)nc3sccn23)n1)c1ccc2ccccc2c1`, 71% (inactive).
On to `O=C(Nc1cccc(-n2cc(-c3ccncc3)c(-c3ccc(O)c(Cl)c3)n2)c1)c1cc(C(F)(F)F)cc(C(F)(F)F)c1`, for which the growth is 66.9% (inactive).
For the molecule `O=C(N/N=C/c1cc2ccccc2c2ccccc12)c1cc(O)c(O)c(O)c1`, the growth was 75.3% (inactive).
`COc1ccc(-c2nn(-c3cccc(NC(=O)c4cc(C(F)(F)F)cc(C(F)(F)F)c4)c3)cc2-c2ccncc2)cc1Cl`: the growth was 62% (inactive).
As to `O=S(=O)(NCCCNc1nccc(-c2c(-c3ccc(F)cc3)nc3sccn23)n1)c1ccc(F)cc1`, the growth is 57.2% (inactive).
Consider `COc1ccc(-c2nn(-c3cccc(NC(=O)c4ccc(N5CCOCC5)c(C(F)(F)F)c4)c3)cc2-c2ccncc2)cc1Cl`, for which the growth is 67.8% (inactive).
As for `CCCCCCN1CCN(Cc2ccc(N(CC)CC)cc2)C(=O)C1=O`, the growth was 33.7% (inactive).
As for `COc1ccc(Oc2nc(NC3CCCC3)nc(Sc3ccc(OC)cc3)n2)cc1`, the growth is 87.3% (inactive).
As for `COc1ccc(-c2nn(-c3cccc(NC(=O)Nc4cccc(C(F)(F)F)c4)c3)cc2-c2ccncc2)cc1Cl`, the growth is -5.98% (active).
On to `COc1ccc(-c2nn(-c3cccc(NC(=O)Nc4ccccc4)c3)cc2-c2ccncc2)cc1Cl`, for which the growth is -32.9% (active).
With `CCOC(=O)c1ccoc1`, the growth is 80.3% (inactive).
As for `COc1ccc(/C=C/C(C)=N/OCC(=O)O)cc1`, the growth was 112% (inactive).
On to `CN(C)Cc1cn(-c2ncc(-c3ccc(C(F)(F)F)cc3)c(NC3CCCCCC3)n2)nn1`, for which the growth is 82.8% (inactive).
On to `COc1cccc(C(=O)Nc2ccc(CN3CCc4nc5cc(OC)c(OC)cc5cc43)cc2)c1`, for which the growth was 35.9% (inactive).
Still for that read-out and setting: the result for `O=[N+]([O-])c1cccc(-c2ncc(-c3ccc(Cl)cc3Cl)[nH]2)c1` reads 109% (inactive).
Regarding `CCN(CC)CCSCCN(CC)CC`, the growth was 97.6% (inactive).
Same read-out and setting: for `COc1ccc([N+](=O)[O-])c(C(=O)O)c1` the value was 110% (inactive).
As to `CNc1ncc(-c2ccc(C(F)(F)F)cc2)c(NC2CCCCCC2)n1`, the growth is 73.2% (inactive).
As to `CN(C)c1ccc(/C=C/C=N/NC(=O)c2cc(O)c(O)c(O)c2)cc1`, the growth is 92.8% (inactive).
Still for that read-out and setting: for `O=C(Nc1cccc(-n2cc(-c3ccncc3)c(-c3ccc(O)c(Cl)c3)n2)c1)c1ccc(N2CCOCC2)c(C(F)(F)F)c1` the value was 60.1% (inactive); for `Cc1ccc(CC#N)cc1C`, 127% (inactive); for `O=c1oc2cc(OS(=O)(=O)c3ccccc3)ccc2c2c1CCCCC2`, 50.8% (inactive).
`CCOC(=O)C(NC(=O)C(Cl)Cl)C(O)c1ccccc1` (stereo not drawn): the growth was 105% (inactive).
In the case of `C/C(N)=C(\C#N)C(=O)c1ccccc1`, the growth was 88% (inactive).
For `Nc1ncnc2[nH]c(=O)[nH]c12`, the growth was 103% (inactive).
The same measure, in the same setting: for `COc1ccc(-c2nn(-c3cccc(NC(=O)c4cccc(C(F)(F)F)c4)c3)cc2-c2ccncc2)cc1Cl` the value was 25.5% (inactive); for `O=C1CC[C@@H]2CCCC[C@@H]2C1`, 116% (inactive).
Regarding `Cc1ccc(S(=O)(=O)OCCN(CCOS(=O)(=O)c2ccc(C)cc2)c2c[nH]c(=O)[nH]c2=O)cc1`, the growth is 91.4% (inactive).
`FC(F)(F)c1ccc(-c2cnc(-n3cc(COCCN4CCCCC4)nn3)nc2NC2CCCCCC2)cc1`: the growth was -89.7% (active).
